14 compounds from PubChem BioAssay (EPA / NIEHS) can be followed below.

Structures are written as SMILES. Active and inactive are the calls of the source. How the source made its calls: active means hit-call score of the fitted dose curve at least 0.9, where 1 is the maximum; inactive means score below 0.9.

Read-out in this assay: catalase (CAT), CAT (gene 847)
As to the kind of experiment: LTEA_HepaRG_CAT: Life Technologies and Expression Analysis (LTEA) Assay for catalase (CAT) using HepaRG (AID 2283452).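 On AC50: TaqMan qRT-PCR signal normalized to ACTB GAPDH and POLR2A housekeeping genes.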 Conditions: mRNA level, 48 h; actives raise or lower the signal. On the procedure:
LTEA_HepaRG is a cell based, multiplexed-readout assay that uses HepaRG, a human liver cell line, with measurements taken at 48 hours after chemical dosing on a 96-well plate.LTEA_HepaRG_CAT is one of 102 assay component(s) measured in the LTEA HepaRG cell culture assay. It is a marker of Oxidative Stress.Data from the assay component LTEA_HepaRG_CAT was analyzed into 1 endpoint. This assay endpoint, LTEA_HepaRG_CAT, was analyzed with bidirectional fitting relative to DMSO as the negative control and baseline of activity. Using a type of inducible reporter, measures of mRNA induction for gain or loss-of-signal activity can be used to understand regulation of transcription factor activity. To generalize the intended target to other relatable targets, this assay endpoint is annotated to the catalase intended target family, where the subfamily is oxidative stress.
A total of 1060 chemcials from the ToxCast library were tested in eight-point concentration-response experiments. Cell culture and cytotoxicity assays were conducted at Thermo Fisher Scientific's Custom Services facility (Madison, WI). A single lot of human HepaRG cells (Thermo Fisher Scientific, Frederick, MD) was used for the cell culture experiments. 96-well format collagen type I coated plates of human HepaRG cells were prepared using established methods. Briefly, cryopreserved HepaRG cells were thawed, plated at a density of approximately 100,000 cells/well in HepaRG Thaw, Plate, and General Purpose media (HPRG770, Thermo Fisher Scientific), and incubated for 48 hours. 0.5% DMSO was selected as vehicle control to balance the requisite need of DMSO in HepaRG cultures to maintain differentiation (for example, baseline metabolism, proportions of hepatocytes vs. cholangiocytes), while enabling further hepatic receptor pathway activation (for example, PXR and CAR) in response to chemical exposure. 48 hours after plating, the culture medium was replaced with HepaRG Serum-Free Incudtion Media. Cells were exposed to each test chemical in duplicate and maintained in CO2 incubators for another 48 hours. Chemical plates were thawed to room temperature and 200x concentrations of treatment groups were prepared. 8-point conentration-reponse curves were made with the highest exposure at 100 uM, followed by half-log dilutions, all in 0.5% DMSO. Each test plate contained variouse controls, induction positive controls (1mM phenobarbital), cytotoxicity positive controls ([…] aflatoxin B1), vehicle controls (0.5% DMSO), and total lysis controls (0.5% DMSO). Cell morphology images were taken using an Essen IncuCyte FLR automated microscope, with six 96-well plates imaged in about 24 minutes. Images were captured and exported and JPEG files. Spent culture media was transfered to black-well plates for the LDH assay, and remaining media was sorted at -80 C for later use. Cells were treated with RLT buffer and frozen until shipped for gene expression analysis. Total RNA was isolated from the cell suspension in 75 uL of Buffer RLT (Qiagen, Germantown, MD 20874) by Quintiles/Expression Analysis (Durham, NC) using a custom isolation procedure. Total RNA from each plate well was transferred to a preamplification plate. Fluidigm's 96.96 Dynamic ArrayTM (Fluidigm, Amsterdam, the Netherlands) technology was used for gene expression analyses by quantitative reverse transcription polymerase chain reaction (qRT-PCR, performed by Quintiles/Expression Analysis, Durham, NC)89. Standard TaqManTM Assays (Applied Biosystems/ThermoFisher Scientific, Foster City, CA) were used to assess the expression of 93 genes selected based on their selectivity and sensitivity to important hepatic receptors known to be modulated by environmental chemicals; importance in human hepatocyte functionality; and hepatotoxicity. […]
On to `Cc1cc(C)cc(C)c1`, for which the compound was called inactive.
The same measure, in the same setting: under `CC(C)(C)c1ccccc1O` stands “inactive”; under `OCCN(CCO)CCO`, “inactive”.
For `CN(C)C(=S)S`, the outcome was inactive.
In the case of `CCCCCCCCCCCCc1cccc(S(=O)(=O)O)c1`, the compound was called inactive.
Same read-out and setting: under `COc1ccccc1N` stands “inactive”; under `Clc1cccc(Cl)c1Cl`, “inactive”; under `Oc1cc(Cl)c(Cl)cc1Cl`, “inactive”.
For `O=C(O)C1(c2ccc3c(c2)OC[C@H](Cc2ccc(-c4ccccc4)cc2)[C@H]3O)CCCC1`, the AC50 (usually the concentration at which the activity in the assay is half-maximal) is 82 µM (active).
With `Oc1c(Cl)cc(Cl)cc1Cl`, the call was inactive.
In the case of `Clc1cccc(Cl)c1`, the result was inactive.
Consider `O=C(N[C@H]1CN2CCC1CC2)c1ccc2c(c1)OCCO2`, for which the compound was classed as inactive.
Regarding `N#Cc1cccnc1`, the outcome was inactive.
For `CC(C)O.CC(C)O.OCCN(CCO)CCO.OCCN(CCO)CCO.[Ti]`, the result was inactive.
